Experimental data taken from ChEMBL document CHEMBL3988442, “University of Dundee, Small-Polar-MMV Screening Library” (2021).
Screen size: about 48,000 compounds; about 13,000 (27%) showed an effect of 50% or more. The list shows a part of the results.

System: Wolbachia pipientis
Test: Anti-Wolbachia Cell-Based Screen
Type: functional
Parameters: scale not given: in the data most compounds retested in dose-response had high values
Settings: 5 µM

| SMILES | Percent Effect [%] |
| --- | --- |
| CN(Cc1cc(Br)cn1C)C(=O)Cc1cccnc1 | -0.2173 |
| Cc1ccc(N2CCC(c3[nH]ncc3Cc3ccccc3)CC2)nn1 | 27.05 |
| CN(CC(=O)NS(=O)(=O)c1ccsc1)Cc1ccccc1 | -14.35 |
| O=C([C@H]1CCCO1)N1CCC2(CCCN(CCOc3ccccc3)C2)C1 (some centres not stated) | 105.8 |
| CN(Cc1cnn(C)c1)C(=O)c1cc2ccccc2c(=O)[nH]1 | -10.85 |
| COC1CCN(S(=O)(=O)N2CC[C@@](O)(C3CCC3)[C@H](C)C2)CC1 | -8.21 |
| c1cc(-c2nc(CN3CCn4c(nnc4C4CC4)C3)cs2)cs1 | -6.477 |
| NC(=O)C1(c2cnccn2)CCCN1Cc1cc2ccccc2o1 (configuration not stated) | -3.809 |
| CC(C)N(C)S(=O)(=O)N(C)Cc1ccc2c(c1)OCO2 | -1.448 |
| Cc1cccc(N2CCC(NC(C)c3cccs3)CC2)n1 (configuration not stated) | -26.34 |
| Cc1cc(N2CCN(Cc3ccc(C)o3)CC2)cc(C)n1 | 4.051 |
| CCS(=O)(=O)N(C)C1CCN(Cn2ccc(-c3ccc(F)cc3)n2)CC1 | 1.424 |
| COC(=O)C(CCSC)NC(=O)Cc1c(C)nn(-c2ccccc2)c1C (configuration not stated) | -1.135 |
| O=C(NCC(c1cccs1)N1CCOCC1)c1ccc(F)cc1Cl (configuration not stated) | -4.405 |
| N#Cc1ccc(N2CCC3(CCC(=O)N3Cc3ccncc3)CC2)nc1.O=C(O)C(F)(F)F.O=C(O)C(F)(F)F | 101 |
| Cc1ccc(Sc2ccc(CN3CCC4(CCCNC4=O)C3)o2)cc1 (configuration not stated) | 5.94 |
| CN(C)CC(=O)N1Cc2cc(N(C)C)ccc2C1c1cnco1 (configuration not stated) | -12.83 |
| Cc1cnn(CC(C)NCc2nc(-c3cccnc3)no2)c1 (configuration not stated) | 10.95 |
| c1cncc(N2CCCn3nnc(CN4CCOCC4)c3C2)c1 | 107.9 |
| CC(=O)Cn1nc(-c2ccccc2F)ccc1=O | 119.2 |
| CN(C)CC1(O)CCN(C(=O)Cc2ccc3c(c2)CCC3)C1 (configuration not stated) | 113.1 |
| CCCn1ncc(C(=O)N(C)Cc2n[nH]c3c2CCC3)c1C | -0.7404 |
| CC(=O)Nc1nc(CN2CCn3c(nnc3C3CC3)C2)cs1 | -1.677 |
| Cc1ccc(C(=O)NCc2cccnc2N(C)C)s1 | 92.24 |
| COc1cccc(S(=O)(=O)NC(=O)CC2CCCC2)c1 | 9.946 |
| CC(=O)N1CCC2(CC1)[C@@H]1CN(Cc3cccnc3)C[C@@H]1C(=O)N2C | -30.73 |

| SMILES | Percent Effect [%] |
| --- | --- |
| CCn1ccnc1SCCn1cnc2ccsc2c1=O | -20.68 |
| O=C(O)C(F)(F)F.c1coc(CN2CCO[C@H]3[C@H](OCC4CC4)CC[C@@H]32)c1 | 120.5 |
| CN(C)C1COC2(CCN(C(=O)c3cccc(Cl)c3)CC2)C1.O=C(O)C(F)(F)F (configuration not stated) | -2.157 |
| CCC(CNS(=O)(=O)c1c[nH]cn1)Oc1ccccc1F (configuration not stated) | -7.945 |
| Cc1cc(C2CCC2)nc(N(C)Cc2cc(-c3ccccn3)no2)n1 | 38.25 |
| CC(O)CN1CCC(CNCc2ccc(C#N)cc2)CC1 (configuration not stated) | 2.816 |
| COCC(=O)N1CCC2(CC(C(=O)NCc3cccnc3)=NO2)C1 (configuration not stated) | -9.027 |
| Fc1ccc(F)c(CN2CCC(c3cnccn3)CC2)c1 | 76.33 |
| Cn1cc(C2CCCN2C(=O)Cc2coc(-c3ccccc3)n2)cn1 (configuration not stated) | -3.572 |
| N#Cc1ccc(N2CCC3(CCC(=O)N3CCN3CCCC3)CC2)nc1.O=C(O)C(F)(F)F.O=C(O)C(F)(F)F | 111.3 |
| CC(C)(C)c1ncc2c(n1)CN(C(=O)c1ccc(C#N)nc1)C2 | -2.492 |
| Cc1cccc(CN2C(=O)CC[C@@H]3[C@H]2CCN3Cc2cccnc2)n1.O=C(O)C(F)(F)F.O=C(O)C(F)(F)F.O=C(O)C(F)(F)F | -1.034 |
| CCn1cc(CN2CCCCC2CCn2ccnc2C)cc1C#N (configuration not stated) | -5.966 |
| O=C(O)C(F)(F)F.O=C1CC[C@]2(CC[C@@H](NC3CCOC3)CC2)N1Cc1ccccc1 (some centres not stated) | -11.81 |
| O=C(NC1CC1)N1C[C@@H]2CCN(C(=O)c3cscn3)[C@@H]2C1 | 121.3 |
| O=C(O)C(F)(F)F.O=S(=O)(c1ccc(F)cc1)N1CC[C@H]2[C@H]1CCN2c1ncccn1 | 5.126 |
| CC(=O)N1CCC(N2CCOC[C@H]2c2nc(-c3ccccc3)c[nH]2)CC1 | -17.76 |
| CN(C)c1cc(C(=O)N2CCCCC2CNS(C)(=O)=O)ccn1 (configuration not stated) | 130 |
| CC(=O)c1c(C)nn(CC(=O)N2Cc3cnc(CC(C)C)nc3C2)c1C | -0.1145 |
| CNC(=O)C1CCC(NC(=O)N(C)Cc2c(C)noc2C)CC1 (configuration not stated) | 3.279 |
| CCCc1nnc(NCCc2noc(C3CCCC3)n2)o1 | 110.1 |
| CN(CCCc1cnn(C)c1)Cc1cc2n(n1)CCCN(C)C2 | 94.13 |
| CCn1nnc2c1C(COC)CN(Cc1ccsc1)C2.O=C(O)C(F)(F)F (configuration not stated) | -6.299 |
| Cc1ccc(F)cc1C(=O)N1C[C@@H](CN2CCOCC2)[C@@H](CO)C1 | -1.252 |
| CC(C)c1nccc(CN(C)Cc2cccc(-n3cccn3)c2)n1 | 104.6 |
| COc1ccc(CCC(=O)NCc2cc(C)on2)cc1 | 0.6679 |
